# Measured values: PubChem BioAssay (NCATS)
# Values without a mark were called inactive. Records with an inconclusive call do not appear. Entries that show only a call come without a potency. Calls of active or inactive are those of the source. Calls follow the shape of the dose curve; as a rule, active = well fitted curve in the direction sought with a large enough effect; inconclusive = small, poorly fitted or top-dose-only effect, or another doubt; inactive = no such curve, though single readings can be large; an effect the other way counts as inactive or inconclusive.
# How the values were obtained:
# [1] = target: Calcium and integrin-binding protein 1 (Homo sapiens) (UniProt Q99828); assay: Primary qHTS for Identification of Calcium Integrin Binding Protein 1 (CIB1) Competitor (AID 1508620);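 also: GST tagged CIB1 binding a fluorescein labelled alphaIIb integrin peptide tracer; top concentration of the series differs between compounds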
# How it was run: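 Fluorescence polarization competition: CIB1-GST (1 uM final) preincubated with compound 15 min at room temperature, then FITC-labeled alphaIIb peptide (100 nM final) added for another 15 min. Polarization read at Ex 480/Em 540.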
# [2] = Primary qHTS for inhibitors of nuclear receptor binding SET domain protein 2 (NSD2) in an isogenic RCH-ACV NSD2 p.E1099K mutant (9B) (AID 1645876); also: nearly all actives have a fitted effect of over 70% in size; also: potency is read from the fitted curve at half-maximal effect
# [3] = target: Phospholipid hydroperoxide glutathione peroxidase GPX4 (Homo sapiens) (UniProt P36969); assay: Primary qHTS Assay for Inhibitors of Recombinant Selenoprotein Glutathione Peroxidase 4 (GPX4) (AID 1845192); also: nearly all actives have a fitted effect of over 65% in size
# How it was run: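 qHTS, GR-coupled: GPX4 200 nM + cpd 30 min RT → GSH 1 mM, NADPH 0.5 mM, GR 100 nM → CHP 0.5 mM start; fluor 340/450 at t0 and t15 min; no-enzyme wells as control.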
# [4] = target: Luciferin 4-monooxygenase (Photinus pyralis) (UniProt P08659); assay: Primary firefly luciferase (FLuc) qHTS assay for identification of artifact compounds. (AID 1845220); details: outcome: dose series up to 54.1 µM unless noted; also: nearly all actives have a fitted effect of over 60% in size
# How it was run: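 In this counter-screen for luciferase artifacts, test compounds met substrate (10 uM each luciferin and ATP) before 10 nM enzyme started the reaction. Light output was measured 5 min later.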
# [5] = tested on: Nanoluciferase (engineered Oplophorus gracilirostris luciferase); assay: Primary Nanoluciferase (NLuc) qHTS assay for identification of artifact compounds. (AID 1845222);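 also: NLuc secreted into diluted conditioned medium of S16 cells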
# How it was run: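 Using secreted nanoluciferase in S16 culture medium (0.22 um filtered, 1:55 dilution), compounds were preincubated 15 min at RT. Signal was generated with Nano-Glo reagent (1:100) over 5 min.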
# CRL-7250 = normal cell line; assay: Cytotoxic Profiling of Annotated Libraries Using Quantitative High-Throughput Screening (AID 1296008); details: Five cell lines viability, CellTiter-Glo ATP luminescence, 48-72 h; max response: stronger effect = lower value; also: nearly all actives have a fitted effect of over 60% in size; also: potency is read from the fitted curve at half-maximal effect
# How it was run: (§1)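 Compounds were pin-transferred onto cells and incubated 48 or 72 hr at 37 degree Celsius, 95% humidity. CellTiter-Glo was added, plates sat 10 min at room temperature, then ATP-coupled luminescence was imaged as the viability read-out.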
# HEK293 = assay: as above; details: Five cell lines viability, CellTiter-Glo ATP luminescence, 48-72 h; max response: stronger effect = lower value
# How it was run: as §1
# NIH3T3 = assay: as above; details: Five cell lines viability, CellTiter-Glo ATP luminescence, 48-72 h; max response: stronger effect = lower value
# How it was run: as §1
# C33A = assay: Primary qHTS to identify gynecologic anti-cancer compounds using libraries of approved drugs and bioactive compounds (AID 1345084); details: Gynecologic cancer cell panel viability, ATPlite luminescence, 48 h; series mostly up to 57.5 µM; also: nearly all actives have a fitted effect of over 55% in size; also: potency is read from the fitted curve at half-maximal effect
# How it was run: (§2)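 Cytotoxicity screen measuring ATP content by luciferase luminescence. Each compound is applied at five concentrations for 48 h at 37 C with 5% CO2.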
# CAOV3 = assay: as above; details: Gynecologic cancer cell panel viability, ATPlite luminescence, 48 h; series mostly up to 57.5 µM
# How it was run: as §2
# CASKI = assay: as above; details: Gynecologic cancer cell panel viability, ATPlite luminescence, 48 h; series mostly up to 57.5 µM
# How it was run: as §2
# Es-2 = assay: as above; details: Gynecologic cancer cell panel viability, ATPlite luminescence, 48 h; series mostly up to 57.5 µM
# How it was run: as §2
# Hek293T = assay: as above; details: Gynecologic cancer cell panel viability, ATPlite luminescence, 48 h, control line for the selectivity index; series mostly up to 57.5 µM
# How it was run: as §2
# JEG-3 = assay: as above; details: Gynecologic cancer cell panel viability, ATPlite luminescence, 48 h; series mostly up to 57.5 µM
# How it was run: as §2
# OV90 = assay: as above; details: Gynecologic cancer cell panel viability, ATPlite luminescence, 48 h; series mostly up to 57.5 µM
# How it was run: as §2
# PA-1 = assay: as above; details: Gynecologic cancer cell panel viability, ATPlite luminescence, 48 h; series mostly up to 57.5 µM
# How it was run: as §2
# Tov-21-G = assay: as above; details: Gynecologic cancer cell panel viability, ATPlite luminescence, 48 h; series mostly up to 57.5 µM
# How it was run: as §2
# Tov112D = assay: as above; details: Gynecologic cancer cell panel viability, ATPlite luminescence, 48 h; series mostly up to 57.5 µM
# How it was run: as §2
# [6] = Primary redox qHTS assay for identification of artifact compounds. (AID 1845223)
# How it was run: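 Redox-cycling detection via DTT (250 uM final) oxidation coupled to Amplex Red (25 uM)/HRP (250 mU/mL) in HBSS. 15 min preincubation plus 30 min after DTT, room temperature. Ex/Em 525/598 nm; 4-parameter Hill fit against DMSO and 10 uM DA3003.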
# [7] = Primary fluorescence-based thiol-reactive (MSTI) qHTS assay for identification of artifact compounds. (AID 1845221); also: nearly all actives have a fitted effect of over 65% in size; also: potency is read from the fitted curve at half-maximal effect
# How it was run: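 Curve-fitted percent inhibition (4-parameter Hill) derived from fluorescence, Ex 525/Em 598 nm, scaled with Acetyl-MSTI and MSTI; 1 h incubation at room temperature.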
# Chain of Calcium and integrin-binding protein 1 (Homo sapiens) (Q99828 whole entry, looked up): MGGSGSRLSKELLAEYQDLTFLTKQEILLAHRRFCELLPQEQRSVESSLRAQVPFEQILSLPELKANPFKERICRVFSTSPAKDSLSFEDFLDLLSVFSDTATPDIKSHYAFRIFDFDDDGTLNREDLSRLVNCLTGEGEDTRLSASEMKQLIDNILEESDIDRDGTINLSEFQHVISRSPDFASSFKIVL
# Chain of Phospholipid hydroperoxide glutathione peroxidase GPX4 (Homo sapiens) (P36969 whole entry, looked up): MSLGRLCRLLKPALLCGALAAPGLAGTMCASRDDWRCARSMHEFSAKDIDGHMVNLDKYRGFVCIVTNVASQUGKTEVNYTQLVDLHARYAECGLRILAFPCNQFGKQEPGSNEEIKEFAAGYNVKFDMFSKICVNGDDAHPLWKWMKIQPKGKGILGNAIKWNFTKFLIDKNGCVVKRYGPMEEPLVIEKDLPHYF
compound,measurement,setting,value
C=C1C[C@]2(O)[C@@]3(C)CCC(=O)C(C)(C)C3=C(O)C(=O)[C@@]2(C)[C@@H]2C(=O)O[C@@](C)(C(=O)OC)C(=O)[C@@]12C,Potency,[1],inactive
same,Potency,[2],inactive
same,Potency,[3],inactive
same,outcome,[4],inactive
same,Potency,[5],inactive
same,max response,CRL-7250,2.22%
same,outcome,HEK293,inactive
same,max response,NIH3T3,1.84%
same,Potency,C33A,inactive
same,Potency,CAOV3,inactive
same,Potency,CASKI,inactive
same,Potency,Es-2,inactive
same,Potency,Hek293T,inactive
same,Potency,JEG-3,inactive
same,Potency,OV90,inactive
same,Potency,PA-1,inactive
same,Potency,Tov-21-G,inactive
same,Potency,Tov112D,inactive
CCC1C2CC3C4N(C)c5ccccc5C45CC(C2C5O)N3C1O (centres undefined),Potency,[2],inactive
same,Potency,[3],inactive
same,outcome,[4],inactive
same,Potency,[5],inactive
same,Potency,[6],inactive
same,max response,CRL-7250,-9.12%
same,outcome,HEK293,inactive
same,max response,NIH3T3,2.24%
same,Potency,C33A,inactive
same,Potency,CAOV3,inactive
same,Potency,CASKI,inactive
same,Potency,Es-2,inactive
same,Potency,Hek293T,inactive
same,Potency,JEG-3,inactive
same,Potency,OV90,inactive
same,Potency,PA-1,inactive
same,Potency,Tov-21-G,inactive
same,Potency,Tov112D,inactive
C[C@@H]1C[C@@H](O)[C@]2(O)O[C@@H]3C[C@@]4(C=O)C(CC[C@@H]5C4CC[C@]4(C)[C@@](O)(C6=CC(=O)OC6)CC[C@]54O)C[C@H]3OC2O1 (some centres undefined),Potency,[1],inactive
same,Potency,[2],0.709 µM (active)
same,outcome,[4],inactive [at 25.7 µM]
same,Potency,[7],9.22 µM (active)
same,Potency,[5],inactive
same,Potency,[6],inactive
same,Potency,CRL-7250,0.796 µM (active)
same,Potency,HEK293,1.12 µM (active)
same,max response,NIH3T3,-15.7%
same,Potency,C33A,2.82 µM (active)
same,Potency,Es-2,3.55 µM (active)
same,Potency,Hek293T,3.16 µM (active)
same,Potency,Tov-21-G,1.78 µM (active)
same,Potency,Tov112D,0.891 µM (active)
N#Cc1cn([C@@H]2O[C@H](CO)[C@H](O)[C@@H]2O)c2ncnc(N)c12,Potency,[1],inactive
same,Potency,[2],0.0129 µM (active)
same,Potency,[3],inactive
same,outcome,[4],inactive
same,Potency,[5],inactive
same,Potency,[6],inactive
same,Potency,CRL-7250,0.058 µM (active)
same,Potency,HEK293,0.0461 µM (active)
same,Potency,CASKI,0.282 µM (active)
same,Potency,Tov112D,0.316 µM (active)
COC1C(O)C(C)OC(OC2C(CO)O[C@@H](O[C@@H]3CC4CCC5C(CC[C@]6(C)[C@@H](C7=CC(=O)OC7)CC[C@]56O)[C@@]4(C)[C@H](OC(C)=O)C3)C(O)C2O)C1O (some centres undefined),Potency,[1],inactive
same,Potency,[2],2.16 µM (active)
same,Potency,[3],inactive
same,outcome,[4],inactive [at 25.7 µM]
same,Potency,[7],inactive
same,Potency,[5],inactive
same,Potency,CRL-7250,2.17 µM (active)
same,Potency,HEK293,2.43 µM (active)
same,outcome,NIH3T3,inactive
same,Potency,C33A,3.55 µM (active)
same,Potency,Es-2,6.31 µM (active)
same,Potency,Hek293T,3.55 µM (active)
same,Potency,OV90,inactive
same,Potency,Tov-21-G,3.55 µM (active)
same,Potency,Tov112D,2.82 µM (active)
CN1C[C@@H]2CN(c3ccc(-c4ccccc4)nn3)C[C@@H]2C1,Potency,[1],inactive
same,Potency,[2],inactive
same,Potency,[3],inactive
same,outcome,[4],inactive
same,Potency,[7],inactive
same,Potency,[5],inactive
same,Potency,[6],inactive
same,max response,CRL-7250,2.36%
same,max response,HEK293,-5.4%
same,outcome,NIH3T3,inactive
same,Potency,C33A,inactive
same,Potency,CAOV3,inactive
same,Potency,Es-2,inactive
same,Potency,Hek293T,inactive
same,Potency,JEG-3,inactive
same,Potency,OV90,inactive
same,Potency,PA-1,inactive
same,Potency,Tov-21-G,inactive
same,Potency,Tov112D,inactive
